Results as given in ChEMBL document CHEMBL4513216, “Probing the Open Global Health Chemical Diversity Library for Multistage-Active Starting Points for Next-Generation Antimalarials” (ACS Infect Dis, 2020).
Screen size: about 65,000 compounds; about 2,100 (3.2%) showed an effect of 50% or more. The median lay at about -52%. The sample holds strong results, similar compounds and a random draw of the others, so the mix is not that of the screen.

System: Plasmodium falciparum
Assay: Screen against P. falciparum Asexual Blood Stage (ABS), at 5uM
Format: functional, Dd2
Conditions: tested at 5 uM

Compound | INHIBITION [%]
Cc1nc(NCc2ccccn2)c2c(n1)c(C)nn2C | -26.7
FC(F)(F)Cn1cc(NCc2cscn2)cn1 | -19.1
Cc1nc(CN2CCCC(NCCOc3ccccc3)C2)no1 (centres undefined) | -55.9
CC(NC1(CNS(C)(=O)=O)CCOCC1)c1ccccc1 (centres undefined) | 0.206
Cc1cc(C)cc(OCCN(C)C2CCOC2=O)c1 (centres undefined) | -68.2
Cc1ccnc(N2CCC(OCCN3CCCCC3)C2)n1 (centres undefined) | -83.8
CCn1c(CN2CCN(CC(N)=O)CC2)nc2c(F)cccc21 | -147
O=C(C1=CCCC1)N1CCO[C@H]2[C@@H](Oc3ccccn3)CC[C@@H]21 | -51.5
O=C(Cn1ccc(-c2ccccc2)n1)N1CCN(C(=O)C2CC2)CC1 | -54.1
CC(C)N1CCC(C(=O)N2CCCN(c3ccccc3)CC2)CC1 | -38.1
CC(NC(=O)Cn1cc(-c2ccccc2)cn1)C1CC1 (centres undefined) | -158
CCCc1cncnc1N1CCC2(CCC(=O)N(CCCO)C2)CC1 | -6.89
Cc1ccc(S(=O)(=O)N2C[C@H]3C[C@H](NC(=O)c4cc[nH]n4)[C@H]3C2)cc1 | -17.3
OCc1cc2ccccc2nc1N1CCCCC1 | -56.3
CC(=O)N1[C@H](Cn2cncn2)C[C@@H]2CN(Cc3ccncc3)CC[C@@H]21 | -149
COc1cc(OC)cc(C(=O)NCC(c2cccn2C)N2CCCC2)c1 (centres undefined) | 55.5
Cc1ccc(CN2CCN(c3nc4c(s3)c(C)nn4C)C(C)C2=O)cc1 (centres undefined) | 69.8
CC(C)(C(=O)NCC1CCN(Cc2ccccn2)C1)c1ccccc1 (centres undefined) | 40.4
O=S(=O)(Cc1ccccc1F)NCCCN1CCCCC1 | 19.9
CN(Cc1cscn1)C(=O)C(c1ccccc1)N1CCSCC1 (centres undefined) | 13.8
CN1CCCC(c2nccnc2-c2cccc(Cl)c2)C1 (centres undefined) | 45.1
O=C(CCC(F)(F)F)N1CCCC(CO)(CC2CC2)C1 (centres undefined) | -11.2

Compound | INHIBITION [%]
COc1cccc(C(NCc2ccc(SC)cc2)c2nccn2C)c1 (centres undefined) | 65.5
Cn1nccc1-c1nc2c(cc1C(=O)O)CCN(C(=O)C1CC1)CC2 | -73.9
CN1C(=O)c2cccc(NC(=O)c3cccc(S(C)(=O)=O)c3)c2C1=O | -15.8
COc1ccc(CN2C[C@@H]3CN(Cc4cccnc4)CCO[C@@H]3C2)cc1 | -76.4
N[C@@H](C(=O)N1CCN(c2ccccc2Cl)C(=O)C1)c1ccccc1 | -17.6
Cc1ncsc1C(=O)NCc1ccnc(N2CCN(C)CC2)c1 | 62.9
CC[C@H](C)[C@H](NC(=O)c1ccc(-n2cnnn2)cc1)C(=O)OC | -18.7
CC1=C[C@@H](CN2CCCC2)[C@H](C(C)C)C[C@H]1Cc1nnc(C)o1 | 0.0851
CN(C)C(=O)C1CN(Cc2ccsc2)Cc2ccnn2C1 (centres undefined) | -99.4
CCCn1nccc1-c1cc(C2CCN(S(C)(=O)=O)CC2)ccn1 | -114
CC(NC(=O)NCCCn1cncn1)c1ccc(F)cc1 (centres undefined) | 20.8
O=C(CC1CC1)N[C@@H]1CN(C(=O)c2ccoc2)C[C@@H]2CCCO[C@@H]21 | -102
Cc1cccc(CNC2CCCc3c2cnn3C)c1 (centres undefined) | -37.4
CN(C)CC(C)(C)Cn1cnc(-c2ccccc2)c1-c1ccncc1 | 1.44
COCC1CN(c2ncccn2)Cc2cnn(CC3CC3)c21 (centres undefined) | -16.5
Cc1cc(N2CCCC(O)(CN(C)C)CC2)nc(-c2ccccc2)n1 (centres undefined) | 57.4
Cc1c[nH]c(CN2CCOC(c3ccc(Cl)cc3)C2)c(C)c1=O (centres undefined) | -11.4
N#Cc1cccc(CNCCC(=O)N2CCc3sccc3C2)c1 | 21.5
CO[C@@H]1CCN(Cc2cccs2)[C@H]1Cc1ccncc1 | -27.7
CN(Cc1ccccc1)CC1CC2(CO1)CN(c1nncs1)C2 (centres undefined) | -0.698
O=C(Cc1ccc2c(c1)OCC2)Nc1nc[nH]n1 | -116
CC(C)C[C@H](N)C(=O)N1CCSc2ccccc2C1 | 48

Compound | INHIBITION [%]
CC(C)[C@H]1CN(C2Cc3ccccc3C2)C[C@@H]1NS(=O)(=O)N(C)C | 61.6
CCNc1cc2c(nn1)CCN(C(=O)c1ccnc(-n3ccnc3)c1)C2 | 43.9
Cc1nc(CN2CCCC(CCc3ccccc3F)C2)c[nH]1 (centres undefined) | 36.5
CCc1ccc(S(=O)(=O)N2Cc3c(CN(C)C)nn(C)c3C2)cc1 | 63.9
N#Cc1ccc(CNc2cnn(CCN3CCOCC3)c2)cc1 | -16.7
CCc1ccccc1OCCN1C[C@@H](NS(C)(=O)=O)[C@H](C(C)C)C1 | 45.2
CNS(=O)(=O)c1cccc(C(C)NCc2ccccc2)c1 (centres undefined) | 59.4
Cc1cc(NC(=O)NC(C)CN2CCN(c3ccccc3)CC2)on1 (centres undefined) | 59.6
CC(=O)N1CCN(c2nc(C(F)(F)F)nc3sc(C)c(C)c23)CC1 | -30.4
N#Cc1cccc(OCCN2CCCC2C(=O)NC2CC2)c1 (centres undefined) | -14.2
CC(=O)N1CCC(c2n[nH]cc2-c2ccnc(N)c2)C1 (centres undefined) | -13.8
Cc1cccc2c1ccn2CCC(=O)Nc1c2c(nn1C)CSC2 | -53.4
Cc1cccc(CNC(C)c2ccc(OCC(=O)NC3CC3)cc2)c1 (centres undefined) | -21
CC(C)c1nn(C)c(N(C)C)c1CNCc1cccnc1N(C)C | 21
CCC(C)C(=O)Nc1ccc(CCN2CCOCC2)cc1 (centres undefined) | -81
Cc1cnc(NC(=O)c2csc(NC3CCCC3)n2)s1 | -86.7
COc1cccc(OCCNCc2c(C)nn(C)c2N(C)C)c1 | -31.9
CCN1CCN(C)C(=O)C12CCN(Cc1cccc(C)c1)CC2 | 41.8
Cc1ccc(CN2CCc3ncnc(OC(C)C)c3CC2)s1 | 0.437
Cc1ccc2nc(C)cc(NCCNS(=O)(=O)c3cccnc3)c2c1 | 62.9
CCc1nnc2n1CCN(CC(=O)N1CCc3ccccc3C1)C2 | -13.9
O=C(CCCc1cccs1)N1CCC(N2CCNC2=O)CC1 | -185

Compound | INHIBITION [%]
CNC(=O)c1cc(NC(=O)NCC2CCS(=O)(=O)C2)ccc1OC (centres undefined) | -116
CC1CCN(CCCNS(=O)(=O)c2cccc(F)c2)CC1 | 54.9
CNc1ncc(CN(C)C(=O)CCc2[nH]nc3c2CCCC3)cn1 | -74.2
CC(=O)N1CCC(c2nc3ccc(-c4cccc(F)c4)cn3n2)CC1 | -83.5
CCN(CC)CC1CN(Cc2ccc(C)s2)Cc2nccn2C1 (centres undefined) | 66.7
CCN1CCN(C2CCN(Cc3nnc(C(C)(C)C)o3)CC2)C1=O | -29.7
CC(C)N1CC[C@H]2[C@H](C[C@@H](Cn3cccn3)N2c2nccs2)C1 | 66.3
CCN1CCC2(C=C(C(=O)N(C)C)c3ccccc32)CC1 | -0.272
O=C1NCC2(CCCN(CCc3ccccc3)C2)Oc2ccccc21 (centres undefined) | 51.7
CC(=O)N1[C@H](CN(C)C)C[C@@H]2CN(C(=O)c3ccsc3)CC[C@@H]21 | -108
OCc1ccccc1CNCC1CNc2ccnn2C1 (centres undefined) | 2.15
Cc1csc(CCCNC(C)CC(=O)Nc2ccc(F)cc2)n1 (centres undefined) | 50.5
Cc1nn(C)c2c(NCc3ccc(F)cc3)nc(C3CC3)nc12 | 40.3
O=C(c1cccnc1)N1CCCC1c1cc[nH]n1 (centres undefined) | -66.5
CN(C)C(=O)CN1C[C@H]2CC[C@@H](C1)N(Cc1cccc(Cl)c1Cl)C2 | 30.9
CCNC(=O)C1CCN(c2cc(-c3ccccc3)nc3ccnn23)C1 (centres undefined) | -26.4
COCC(=O)N1CCCn2c(CN3CCCC3)nnc2C1 | -108
N#Cc1cccnc1NCCc1cc(F)cc2c1OCOC2 | -127
NCC1CN(c2nc(-c3ccccc3)nc3c2CCNCC3)CCO1 (centres undefined) | 69.5
COC(=O)c1cccn1C1CCN(Cc2ccccc2)CC1 | -122
Cc1nc(N2CCCC2)nc2c1CN(C(=O)N(C)C)CC2 | -67.8
COc1cccc(CNCc2ccnc(N3CCOCC3)c2)c1OC | -35.6

Compound | INHIBITION [%]
O=C1CC[C@H]2CN(Cc3cccnc3)CC[C@H]2N1CCc1c[nH]cn1 | -154
c1nn(C2CCCCC2)cc1-c1cncn1CCCN1CCCCC1 | 62.1
CN(Cc1ccco1)[C@@H]1CN(Cc2cccnc2)C[C@@H]2CCCO[C@@H]21 | 29.1
CC(C)c1noc(CCCC(=O)N2CCN(S(C)(=O)=O)CC2)n1 | -41.7
COCCN1CCC(CNCc2c[nH]nc2C(C)(C)C)CC1 | -130
Cc1ccc2c(c1)C(NC(=O)N(C)C)CC21CCN(C(C)C)CC1 (centres undefined) | -82
COc1nn(C)c2c1CCCN(C(=O)c1ccc3ccccc3n1)C2 | -94.4
NC(=O)Cn1ccc(O)c(Cc2ccc(Cl)cc2Cl)c1=O | -144
CCn1ncnc1CN1CCc2[nH]cnc2C1Cc1ccccc1 (centres undefined) | -61.6
COCCN(C)C(=O)c1nc2c(s1)CCCN2c1ccc(C)nn1 | -53.3
CC(=O)Nc1ccc(-c2cn(CCn3c(C)cc(C)nc3=O)nn2)cc1 | -49.9
CC(=O)c1cc(Br)cc(F)c1OCC(=O)NC(C)C | -96.4
c1ccc(CCNc2cccc(C3CCCNC3)n2)cc1 (centres undefined) | 66.8
Cc1nc(CNCC(C)c2nc3ccccc3o2)cs1 (centres undefined) | -109
CCC(CC)C(=O)NCc1cn2cc(Br)ccc2n1 | 1.4
C[C@@H]1CCC[C@H](C)N1CC(=O)N1CCc2[nH]c(-c3ccccc3)nc2C1 | -64.1
CCOCCC1(C(=O)N2CCCC(c3ncc[nH]3)C2)CCCC1 (centres undefined) | -71.1
CN(C)CCN(Cc1ccc(Cl)cc1)C(=O)c1ccn(C)c(=O)c1 | -73.6
Cc1nc(C)c(C(=O)N2Cc3ccccc3OCC2CN(C)C)o1 (centres undefined) | -21.9
O=C(NCCn1cccc1)C(c1ccccc1)N1CCCC1 (centres undefined) | 54.4
CC(=O)Nc1ccc(C(=O)N(C)Cc2ccc(F)cc2F)s1 | -10.9
